These results are taken from ChEMBL document CHEMBL1961873, “Compounds: GSK PKIS; Assays: Nanosyn kinase panel” (2012).

The target in assay [1] is Fibroblast growth factor receptor 4 (Homo sapiens) (UniProt P22455). Particulars: at 1 µM.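 Note: reported figure is the averaged percent inhibition of FGFR4, from the GSK PKIS kinase screening panel.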
For assay [2], the target named is Tyrosine-protein kinase Fgr (Homo sapiens) (UniProt P09769). Particulars: at 0.1 µM.
For assay [3] the target is unchanged. Particulars: at 1 µM.
Assay [4] deals with Vascular endothelial growth factor receptor 1 (Homo sapiens) (UniProt P17948). Particulars: at 0.1 µM.
Assay [5] has the same target. Particulars: at 1 µM.
Assay [6] has as its target Receptor-type tyrosine-protein kinase FLT3 (Homo sapiens) (UniProt P36888). Particulars: at 0.1 µM.
For assay [7] the target is unchanged. Conditions: at 1 µM.
Assay [8] deals with T1, Receptor-type tyrosine-protein kinase FLT3 (Homo sapiens), P36888 [D835Y].
T1 sequence (whole entry): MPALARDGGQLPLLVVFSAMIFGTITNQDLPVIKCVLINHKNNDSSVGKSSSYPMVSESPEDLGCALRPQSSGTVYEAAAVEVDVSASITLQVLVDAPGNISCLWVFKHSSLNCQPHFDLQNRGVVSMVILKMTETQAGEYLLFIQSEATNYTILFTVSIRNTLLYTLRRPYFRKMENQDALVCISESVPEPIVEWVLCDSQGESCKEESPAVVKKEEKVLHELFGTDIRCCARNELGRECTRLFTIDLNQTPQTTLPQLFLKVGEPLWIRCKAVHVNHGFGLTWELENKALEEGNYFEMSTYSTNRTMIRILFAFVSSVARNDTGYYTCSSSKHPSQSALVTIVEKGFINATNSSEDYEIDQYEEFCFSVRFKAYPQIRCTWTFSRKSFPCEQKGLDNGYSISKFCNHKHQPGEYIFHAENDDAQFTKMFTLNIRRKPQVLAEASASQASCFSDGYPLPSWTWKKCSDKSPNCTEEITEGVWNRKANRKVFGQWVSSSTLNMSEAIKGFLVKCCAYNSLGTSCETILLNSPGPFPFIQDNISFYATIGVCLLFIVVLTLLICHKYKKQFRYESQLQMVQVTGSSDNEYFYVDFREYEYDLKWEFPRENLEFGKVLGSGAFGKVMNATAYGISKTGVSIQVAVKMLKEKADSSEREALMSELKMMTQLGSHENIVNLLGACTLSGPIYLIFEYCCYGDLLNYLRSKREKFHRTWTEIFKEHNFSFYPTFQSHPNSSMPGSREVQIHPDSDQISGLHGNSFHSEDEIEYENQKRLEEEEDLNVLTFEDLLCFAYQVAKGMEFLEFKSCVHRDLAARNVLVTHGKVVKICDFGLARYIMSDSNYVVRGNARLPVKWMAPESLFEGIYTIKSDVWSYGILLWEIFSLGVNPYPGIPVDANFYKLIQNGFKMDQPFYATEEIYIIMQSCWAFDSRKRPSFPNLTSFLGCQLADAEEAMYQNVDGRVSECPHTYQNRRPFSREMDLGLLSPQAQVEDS
Conditions: at 0.1 µM.

The target of assay [9] is Non-receptor tyrosine-protein kinase TYK2 (Homo sapiens) (UniProt P29597). Particulars: at 1 µM.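 Note: values are mean percent inhibition of TYK2 kinase.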
Chain of Non-receptor tyrosine-protein kinase TYK2 (Homo sapiens) (P29597 whole entry): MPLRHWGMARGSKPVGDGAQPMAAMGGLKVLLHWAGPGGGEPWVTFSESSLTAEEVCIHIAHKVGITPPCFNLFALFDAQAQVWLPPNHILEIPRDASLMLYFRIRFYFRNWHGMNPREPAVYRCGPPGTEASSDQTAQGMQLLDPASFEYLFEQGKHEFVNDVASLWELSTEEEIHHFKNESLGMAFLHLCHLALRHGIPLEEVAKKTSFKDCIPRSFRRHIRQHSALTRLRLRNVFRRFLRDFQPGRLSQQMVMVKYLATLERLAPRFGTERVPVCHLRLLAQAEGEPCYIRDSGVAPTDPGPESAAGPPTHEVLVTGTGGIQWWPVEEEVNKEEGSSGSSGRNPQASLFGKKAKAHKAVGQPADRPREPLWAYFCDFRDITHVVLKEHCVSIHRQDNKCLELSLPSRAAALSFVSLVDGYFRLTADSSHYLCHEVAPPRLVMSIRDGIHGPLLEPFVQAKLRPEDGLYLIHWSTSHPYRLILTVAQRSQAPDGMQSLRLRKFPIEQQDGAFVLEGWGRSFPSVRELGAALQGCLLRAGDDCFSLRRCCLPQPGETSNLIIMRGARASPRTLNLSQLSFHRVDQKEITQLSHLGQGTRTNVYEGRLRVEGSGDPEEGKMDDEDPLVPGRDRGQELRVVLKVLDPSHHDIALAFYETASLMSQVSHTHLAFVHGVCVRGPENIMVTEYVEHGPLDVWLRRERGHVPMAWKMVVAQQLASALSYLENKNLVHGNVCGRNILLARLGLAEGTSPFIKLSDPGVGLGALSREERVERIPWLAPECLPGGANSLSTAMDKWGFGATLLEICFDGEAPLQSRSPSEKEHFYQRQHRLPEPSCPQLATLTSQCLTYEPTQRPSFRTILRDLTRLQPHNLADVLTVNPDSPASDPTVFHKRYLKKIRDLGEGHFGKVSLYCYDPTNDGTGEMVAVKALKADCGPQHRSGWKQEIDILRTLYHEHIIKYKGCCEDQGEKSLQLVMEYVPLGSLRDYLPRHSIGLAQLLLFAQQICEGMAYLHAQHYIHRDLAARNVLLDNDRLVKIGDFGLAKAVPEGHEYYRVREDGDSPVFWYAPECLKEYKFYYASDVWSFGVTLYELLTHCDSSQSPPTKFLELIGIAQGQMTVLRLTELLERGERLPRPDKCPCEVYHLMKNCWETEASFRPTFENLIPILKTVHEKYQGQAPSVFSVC
Assay [10] has as its target T2, Tyrosine-protein kinase receptor TYRO3 (Homo sapiens) (UniProt Q06418).
T2 sequence (whole entry): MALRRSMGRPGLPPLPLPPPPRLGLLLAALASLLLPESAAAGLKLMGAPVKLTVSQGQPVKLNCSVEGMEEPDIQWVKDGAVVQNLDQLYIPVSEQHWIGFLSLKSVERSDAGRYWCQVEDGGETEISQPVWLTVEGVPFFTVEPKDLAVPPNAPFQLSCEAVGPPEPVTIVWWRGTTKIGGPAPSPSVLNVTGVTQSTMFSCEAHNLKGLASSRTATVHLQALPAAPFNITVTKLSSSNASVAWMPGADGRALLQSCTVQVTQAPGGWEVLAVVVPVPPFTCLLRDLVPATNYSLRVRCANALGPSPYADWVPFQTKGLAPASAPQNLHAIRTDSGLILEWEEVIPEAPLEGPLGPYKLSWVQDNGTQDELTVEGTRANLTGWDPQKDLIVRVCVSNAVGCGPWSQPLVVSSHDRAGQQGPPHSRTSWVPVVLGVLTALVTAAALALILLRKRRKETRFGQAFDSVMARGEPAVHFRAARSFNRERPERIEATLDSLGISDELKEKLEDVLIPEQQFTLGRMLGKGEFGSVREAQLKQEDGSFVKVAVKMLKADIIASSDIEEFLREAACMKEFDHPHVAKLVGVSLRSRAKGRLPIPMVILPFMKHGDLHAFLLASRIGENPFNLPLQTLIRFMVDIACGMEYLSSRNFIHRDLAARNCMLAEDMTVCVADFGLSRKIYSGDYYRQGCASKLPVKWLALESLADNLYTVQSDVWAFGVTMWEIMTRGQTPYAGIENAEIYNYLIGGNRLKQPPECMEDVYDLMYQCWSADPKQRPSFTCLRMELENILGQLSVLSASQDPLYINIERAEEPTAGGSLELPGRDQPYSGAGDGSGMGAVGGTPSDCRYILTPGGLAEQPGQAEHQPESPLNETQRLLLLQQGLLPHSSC
Particulars: at 0.1 µM.

The target in assay [11] is T2, Tyrosine-protein kinase receptor TYRO3 (Homo sapiens). Conditions: at 1 µM.
Assay [12] addresses Tyrosine-protein kinase Yes (Homo sapiens) (UniProt P07947). Particulars: at 0.1 µM.
The target is the same in assay [13]. Particulars: at 1 µM.
Assay [14] deals with T3, Tyrosine-protein kinase ZAP-70 (Homo sapiens) (UniProt P43403).
T3 sequence (whole entry): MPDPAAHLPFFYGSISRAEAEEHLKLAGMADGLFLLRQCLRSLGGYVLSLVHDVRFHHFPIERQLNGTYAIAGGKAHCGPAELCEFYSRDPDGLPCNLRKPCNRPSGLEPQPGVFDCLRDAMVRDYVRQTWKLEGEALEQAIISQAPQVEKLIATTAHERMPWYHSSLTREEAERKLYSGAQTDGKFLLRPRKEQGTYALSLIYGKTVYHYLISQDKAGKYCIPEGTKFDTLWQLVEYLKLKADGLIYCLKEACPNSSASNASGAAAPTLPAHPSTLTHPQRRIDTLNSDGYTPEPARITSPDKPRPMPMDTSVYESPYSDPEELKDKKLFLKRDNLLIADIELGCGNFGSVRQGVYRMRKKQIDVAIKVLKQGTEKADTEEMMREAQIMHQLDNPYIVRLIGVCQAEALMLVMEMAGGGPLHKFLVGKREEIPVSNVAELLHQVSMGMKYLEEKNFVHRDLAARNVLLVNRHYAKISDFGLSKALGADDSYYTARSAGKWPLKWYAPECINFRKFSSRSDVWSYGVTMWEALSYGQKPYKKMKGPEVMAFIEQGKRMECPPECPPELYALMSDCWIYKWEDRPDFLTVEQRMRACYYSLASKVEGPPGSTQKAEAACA
Particulars: at 0.1 µM.

Assay [15] addresses T3, Tyrosine-protein kinase ZAP-70 (Homo sapiens). Particulars: at 1 µM.
The target in assay [16] is Serine/threonine-protein kinase B-raf (Homo sapiens) (UniProt P15056). Conditions: at 0.1 µM.
Chain of Serine/threonine-protein kinase B-raf (Homo sapiens) (P15056 whole entry): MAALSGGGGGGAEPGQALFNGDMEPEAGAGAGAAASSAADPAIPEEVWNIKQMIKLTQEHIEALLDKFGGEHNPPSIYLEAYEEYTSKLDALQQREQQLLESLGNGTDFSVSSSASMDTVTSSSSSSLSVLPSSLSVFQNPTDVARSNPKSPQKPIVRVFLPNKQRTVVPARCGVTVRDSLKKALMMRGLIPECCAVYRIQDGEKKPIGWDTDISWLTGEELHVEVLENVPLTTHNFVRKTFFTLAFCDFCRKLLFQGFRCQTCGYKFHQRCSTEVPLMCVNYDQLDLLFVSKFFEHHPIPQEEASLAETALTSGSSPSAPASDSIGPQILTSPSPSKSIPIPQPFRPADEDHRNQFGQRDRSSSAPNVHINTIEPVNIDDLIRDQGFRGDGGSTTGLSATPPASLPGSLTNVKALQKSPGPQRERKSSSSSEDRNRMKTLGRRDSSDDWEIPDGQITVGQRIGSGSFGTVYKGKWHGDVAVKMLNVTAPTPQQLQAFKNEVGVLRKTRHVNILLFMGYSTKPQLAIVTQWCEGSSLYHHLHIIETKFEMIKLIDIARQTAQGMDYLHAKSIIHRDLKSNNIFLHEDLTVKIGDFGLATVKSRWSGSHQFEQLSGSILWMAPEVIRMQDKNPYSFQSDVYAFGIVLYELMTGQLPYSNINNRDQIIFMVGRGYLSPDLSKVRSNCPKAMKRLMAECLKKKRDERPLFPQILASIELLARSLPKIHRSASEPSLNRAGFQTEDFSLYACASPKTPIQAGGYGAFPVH
Assay [17] has the same target. Particulars: at 1 µM.
In assay [18] the test system is Serine/threonine-protein kinase B-raf (Homo sapiens), P15056 [V600E]. Conditions: at 0.1 µM.
Chain of Serine/threonine-protein kinase B-raf (Homo sapiens), P15056 [V600E] (P15056 whole entry V600E): as the sequence (P15056 whole entry) above, with V600E counted along it
For assay [19] the test system is unchanged. Particulars: at 1 µM.
Assay [20] addresses RAF proto-oncogene serine/threonine-protein kinase (Homo sapiens) (UniProt P04049). Particulars: at 0.1 µM.

The term inhibition denotes the relative decrease from the control value, in per cent.

Chain of Fibroblast growth factor receptor 4 (Homo sapiens) (P22455 22-802 limits assumed): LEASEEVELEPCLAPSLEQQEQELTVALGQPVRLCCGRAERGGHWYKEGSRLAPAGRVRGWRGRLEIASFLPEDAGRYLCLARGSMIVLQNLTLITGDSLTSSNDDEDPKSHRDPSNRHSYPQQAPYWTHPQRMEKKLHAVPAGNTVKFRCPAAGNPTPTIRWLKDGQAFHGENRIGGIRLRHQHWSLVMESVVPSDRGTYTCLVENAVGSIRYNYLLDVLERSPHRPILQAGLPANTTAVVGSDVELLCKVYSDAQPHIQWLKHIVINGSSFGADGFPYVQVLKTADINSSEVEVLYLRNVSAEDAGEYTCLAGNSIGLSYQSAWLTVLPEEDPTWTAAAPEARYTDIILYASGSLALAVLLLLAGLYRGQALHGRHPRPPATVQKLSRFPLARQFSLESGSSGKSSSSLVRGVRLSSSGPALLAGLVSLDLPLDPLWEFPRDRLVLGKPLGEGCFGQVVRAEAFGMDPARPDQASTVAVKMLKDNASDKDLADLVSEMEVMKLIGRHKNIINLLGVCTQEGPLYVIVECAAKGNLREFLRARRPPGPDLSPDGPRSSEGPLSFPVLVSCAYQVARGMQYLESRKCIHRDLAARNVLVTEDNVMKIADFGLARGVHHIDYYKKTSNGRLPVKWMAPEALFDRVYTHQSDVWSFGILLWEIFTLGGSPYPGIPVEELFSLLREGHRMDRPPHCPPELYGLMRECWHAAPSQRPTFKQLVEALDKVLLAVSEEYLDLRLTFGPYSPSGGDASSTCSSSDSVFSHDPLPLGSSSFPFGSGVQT
Chain of RAF proto-oncogene serine/threonine-protein kinase (Homo sapiens) (P04049 whole entry): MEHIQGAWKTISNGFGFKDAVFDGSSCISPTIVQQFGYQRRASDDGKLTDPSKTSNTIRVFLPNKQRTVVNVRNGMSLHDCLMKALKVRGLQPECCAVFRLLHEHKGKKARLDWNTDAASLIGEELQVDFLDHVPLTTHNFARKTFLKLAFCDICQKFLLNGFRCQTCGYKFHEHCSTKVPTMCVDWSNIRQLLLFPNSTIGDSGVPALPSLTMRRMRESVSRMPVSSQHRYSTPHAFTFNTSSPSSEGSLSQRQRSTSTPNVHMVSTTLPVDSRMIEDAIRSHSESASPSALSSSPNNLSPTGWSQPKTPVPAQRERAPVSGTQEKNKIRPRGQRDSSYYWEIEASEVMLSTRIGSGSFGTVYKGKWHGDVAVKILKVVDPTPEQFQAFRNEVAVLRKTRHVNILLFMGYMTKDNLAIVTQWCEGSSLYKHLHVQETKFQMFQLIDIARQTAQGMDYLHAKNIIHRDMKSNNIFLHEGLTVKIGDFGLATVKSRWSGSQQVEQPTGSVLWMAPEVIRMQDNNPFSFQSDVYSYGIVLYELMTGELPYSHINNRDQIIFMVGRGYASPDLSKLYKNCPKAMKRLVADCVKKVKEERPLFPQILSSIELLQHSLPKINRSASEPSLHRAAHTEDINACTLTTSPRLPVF
Chain of Tyrosine-protein kinase Yes (Homo sapiens) (P07947 2-543 limits assumed): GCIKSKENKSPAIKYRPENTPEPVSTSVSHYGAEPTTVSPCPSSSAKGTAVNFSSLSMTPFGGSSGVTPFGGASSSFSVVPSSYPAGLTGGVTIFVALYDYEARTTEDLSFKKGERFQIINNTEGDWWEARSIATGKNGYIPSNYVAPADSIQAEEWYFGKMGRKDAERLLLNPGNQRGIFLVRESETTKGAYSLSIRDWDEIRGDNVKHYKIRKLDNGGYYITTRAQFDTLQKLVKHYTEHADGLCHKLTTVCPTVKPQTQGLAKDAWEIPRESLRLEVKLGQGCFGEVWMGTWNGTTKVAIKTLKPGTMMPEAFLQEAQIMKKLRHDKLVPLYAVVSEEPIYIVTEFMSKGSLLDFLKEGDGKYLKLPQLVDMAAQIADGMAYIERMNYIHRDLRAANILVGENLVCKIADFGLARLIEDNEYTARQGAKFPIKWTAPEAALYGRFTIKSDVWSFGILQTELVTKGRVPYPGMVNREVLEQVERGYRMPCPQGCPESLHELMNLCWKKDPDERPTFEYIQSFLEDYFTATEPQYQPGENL
Chain of Tyrosine-protein kinase Fgr (Homo sapiens) (P09769 2-529 limits assumed): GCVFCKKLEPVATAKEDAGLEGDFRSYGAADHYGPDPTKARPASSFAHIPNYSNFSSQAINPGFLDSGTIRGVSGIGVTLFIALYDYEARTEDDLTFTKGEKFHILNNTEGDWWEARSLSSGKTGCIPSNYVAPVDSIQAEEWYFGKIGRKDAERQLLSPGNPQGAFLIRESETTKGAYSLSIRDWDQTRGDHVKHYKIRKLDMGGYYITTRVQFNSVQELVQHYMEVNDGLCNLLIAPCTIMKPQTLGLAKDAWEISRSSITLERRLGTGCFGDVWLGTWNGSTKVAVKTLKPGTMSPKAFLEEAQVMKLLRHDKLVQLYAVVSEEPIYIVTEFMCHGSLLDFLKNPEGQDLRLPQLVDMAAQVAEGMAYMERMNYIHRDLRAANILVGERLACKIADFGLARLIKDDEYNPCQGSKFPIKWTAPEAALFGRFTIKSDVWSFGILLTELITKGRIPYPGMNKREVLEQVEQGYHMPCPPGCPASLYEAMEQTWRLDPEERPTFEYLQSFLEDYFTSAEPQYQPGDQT

`CCn1c(-c2nonc2N)nc2c(C#CC(C)(C)O)nc(O[C@@H](CN)c3ccccc3)cc21`: the inhibition is 1.13% in assay [1]; 3.54% in assay [2]; 28.6% in assay [3]; 36.1% in assay [4]; 79.8% in assay [5]; -2.74% in [6]. The inhibition in assay [7] is -0.29%; in assay [8], 2.74%; in [9], 1.49%; in assay [10], 0.32%; in assay [11], 6.97%; in assay [12], 2.89%. The inhibition in assay [13] is 23.8%; in assay [14], 0.99%; in assay [15], 1.24%; in assay [16], -0.9%; in [17] it was 5.48%; in assay [18], -1.97%. The inhibition was 6.51% in [19] and -3.13% in [20].
As to `NS(=O)(=O)c1ccc(-c2ccc3c(NC(=O)C4CC4)n[nH]c3c2)cc1`, the inhibition in assay [1] is -0.07%; in assay [2], 1.76%; in [3] it was 6.23%; in assay [4], 0.3%; in [5], 1.37%; in assay [6], -1.65%. Moreover, the inhibition is 3.53% in assay [7]; 2.16% in [8]; -4.76% in assay [9]; 3.34% in assay [10]; 13% in assay [11]; 0.69% in [12]. Moreover, the inhibition in assay [13] was 2.38%; in [14], 0.78%; in assay [15] it was 0.22%; in assay [16], 2.45%; in assay [17], 5.35%; in [18], 2.03%. The inhibition in assay [19] worked out at 3.48%; in assay [20], 4.2%.
Take `Fc1ccc(-c2ncn(C3CCNCC3)c2-c2ccnc(Oc3ccccc3)n2)cc1`: the inhibition is -3.96% in assay [1]; 1.86% in [2]; 4.87% in [3]; 1.35% in assay [4]; 2.72% in assay [5]; -0.44% in [6]. In addition, the inhibition in assay [7] was 0.52%; in assay [8] it was -4.18%; in assay [9], -4.41%; in assay [10], 1.92%; in assay [11] it was 0.47%; in assay [12] it was 1.72%. Further, the inhibition in assay [13] was -0.9%; in assay [14], -4.16%; in assay [15], -3.08%; in assay [16], 2.53%; in [17], 4.3%; in [18] it was 2.57%. Besides, the figures for the inhibition in assay [19] and in assay [20] were 4.15% and -1.35%, respectively.
As to `COc1cccc(COc2cc(-n3cnc4ccccc43)sc2C(N)=O)c1`, the inhibition in assay [1] was 1.25%; in assay [2], 1.93%; in assay [3], 1.54%; in [4] it was -2.33%; in assay [5], -0.83%; in assay [6], -1.3%. The inhibition in [7] was -4.17%; in assay [8], -9.33%; in assay [9], -0.53%; in [10], -0.84%; in assay [11] it was -0.77%; in [12], 0.89%. The inhibition in assay [13] is 1.25%; in [14], -1.78%; in assay [15], 0.73%; in assay [16], -0.39%; in assay [17], 1.18%; in assay [18] it was 0.3%. Moreover, the values for the inhibition in assay [19] and in assay [20] were 1.75% and 2.33%, respectively.
Turning to `CCn1c(-c2nonc2N)nc2c(C#CC(C)(C)O)ncc(OC[C@@H]3CCCN3)c21`, the inhibition is 2.23% in [1]; 1.47% in [2]; 2.16% in assay [3]; 1.39% in assay [4]; 17.4% in [5]; -1% in assay [6]. The inhibition in assay [7] is -0.61%; in [8], -6.46%; in [9], -1.89%; in [10], -1.01%; in assay [11], 1.75%; in assay [12] it was -0.57%. Moreover, the inhibition in assay [13] is 2.07%; in [15] it was -0.24%; in [16], 0.45%; in assay [17], 0.01%; in assay [18], 0.87%; in [19] it was 0.05%. Besides, the inhibition in assay [20] turned out to be 3.13%.
In the case of `COc1cc(C=NNc2ncnc3c2cnn3Cc2ccccc2)ccc1O`, the inhibition is 4.03% in assay [1]; 11.8% in assay [2]; 52.1% in [3]; -1.46% in assay [4]; 1.82% in [5]; -1.99% in [6]. In addition, the inhibition in assay [7] was -1.02%; in assay [8], -4.43%; in assay [9], -1.56%; in assay [10] it was -1.07%; in assay [11] it was 7.59%; in assay [12] it was 14.6%. In addition, the inhibition in [13] was 30%; in assay [14] it was 2.67%; in [15] it was 1.13%; in [16] it was -5.44%; in [17], -5.52%; in [18] it was -5.58%. For the same molecule, the inhibition in assay [19] was -4.22%; in [20] it was -0.2%.
As for `Cc1cc(-c2ccco2)cc(C)c1/C=C/c1cncc(-c2nn[nH]n2)c1`, the inhibition was 1.04% in assay [1]; 3.13% in [2]; 6.29% in assay [3]; -0.74% in assay [4]; 1.77% in [5]; 1.31% in assay [6]. The inhibition was 1.79% in [7]; -3.95% in assay [8]; 2.63% in assay [9]; 0.37% in [10]; 0.02% in assay [11]; 1.68% in assay [12]. Also, the inhibition in assay [13] was 6.08%; in [14], -1.84%; in [15], 0.77%; in assay [16], 1.61%; in assay [17], 1.61%; in assay [18], 1.63%. Also, the inhibition in assay [19] is 3%; in assay [20], -1.69%.
